GRIN3A LBD mod: NR3A (human) ligand-binding domain modulation; NR3A LBD differential scanning fluorimetry, Tm shift; 0% = protein alone, 100% = glycine-bound protein; Tm shift relative to glycine control, % at 25 µM; actives 2.5% (n = 340,000); AID 1259313;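 active means melting temperature shift of at least 10% of the positive control shift, at one fixed dose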
ZTA counter: ZTA (EBV) inhibition in EBNA-1 counter-screen | inhibition, % at 11 µM | actives 0.15% (n = 320,000) | ZTA-DNA binding, fluorescence polarization | P03206; in the data active means inhibition above about 33%
dFosB act: activators of mouse delta FosB homodimer | purified delta FosB, TAMRA-CDK5 oligo fluorescence polarization; percent of positive-control signal above neutral wells | actives 0.99% (n = 340,000) | P13346 | activation, % at 25 µM;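 active means mean activation above about 17%, with every replicate also reaching it, limit read from the data, passing the limit was not always enough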
Rpn11 block: Rpn11 (human) deubiquitinase inhibition; O00487; human 26S proteasome, Ub4-pepOG fluorescence polarization; 20S core pre-blocked with epoxomicin; inhibition, % at 20 µM; actives 0.59% (n = 360,000); AID 588493;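 active means inhibition at 20 µM, scaled to each plate's controls, above about 33%, limit read from the data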
Target sequence (O00487 whole entry, looked up): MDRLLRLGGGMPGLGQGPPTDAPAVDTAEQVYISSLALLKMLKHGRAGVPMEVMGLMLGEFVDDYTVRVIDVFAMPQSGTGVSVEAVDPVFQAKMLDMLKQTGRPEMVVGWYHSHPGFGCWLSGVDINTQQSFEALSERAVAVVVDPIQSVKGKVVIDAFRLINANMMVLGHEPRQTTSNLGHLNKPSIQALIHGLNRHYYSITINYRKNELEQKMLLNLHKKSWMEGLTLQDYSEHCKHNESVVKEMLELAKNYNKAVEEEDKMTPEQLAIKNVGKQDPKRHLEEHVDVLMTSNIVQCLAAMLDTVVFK
TPT1 inh: inhibitors of Candida albicans tRNA 2'-phosphotransferase TPT1; recombinant caTPT1, FP RNA substrate dephosphorylation; inhibition, % at 5 µM; actives 0.81% (n = 300,000);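 active means inhibition above the mean of all tested compounds plus 3 SD, set per screening campaign, cut at about 24% in these data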;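 further: plate controls were DMSO alone for no effect and ferristatin control at 100 nM for full effect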
EBNA-1 inhibitor: blocks EBNA-1 binding to DNA; AID 1950; EBNA-1 DNA binding, fluorescence polarization; actives 0.34% (n = 300,000); inhibition, % at 14.8 µM; in the data active means inhibition above about 28%
Zta DNA confirm: EBV ZTA DNA binding inhibition, confirmation | shares compounds with ZTA counter | Zta-ZRE DNA binding, fluorescence polarization | inhibition, % at 11.1 µM | actives 30% (n = 320) | AID 2361;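 active means mean inhibition across triplicate runs above the hit threshold derived for the original primary screen, cut at about 33% in these data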;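 further: 0% = Zta with DMSO and 100% = wells lacking Zta protein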
EBNA1 counter: EBNA-1 DNA binding inhibition, counter-screen for ZTA; inhibition, % at 14.8 µM; 320 tested, under 10 active; fluorescence polarization; shares compounds with ZTA counter; call rule not given here
Starred values were filed as active, the others as inactive; nt = no result given. A selection: hits, their analogues and other compounds. The true share with any hit is near 4.5%.

SMILES	GRIN3A LBD mod	ZTA counter	dFosB act	Rpn11 block	TPT1 inh	EBNA-1 inhibitor	Zta DNA confirm	EBNA1 counter
Oc1ccc(N=C/C=C/c2ccc(Br)cc2)cc1-c1nc2ccccc2s1	nt	0	nt	nt	1	8	nt	nt
Cc1ccc(S(=O)(=O)/N=C2\C=C(Nc3cccc(C(=O)O)c3)C(=O)c3ccccc32)cc1	0	33*	-9	-2	-3	2	36*	-14
CCc1ccc(S(=O)(=O)/N=C2\C=C(Nc3ccc(C(=O)O)cc3)C(=O)c3ccccc32)cc1	1	53*	-8	3	-3	-4	52*	2
Cn1c(=O)c2cc(NCc3ccccc3)nnc2n(C)c1=O	-1	52*	2	-17	-13	26	-12	-7
CCOC(=O)C1Nc2ccc(C(=O)O)cc2C2C=CCC12 (stereo unspecified)	-3	60*	-6	-40	-6	5	23	-13
Nc1c(O)ccc2c1C(=O)c1ccccc1C2=O	-4	40*	nt	nt	-27	9	35*	6
Cc1cccc2c1NC(C)CC2C (stereo unspecified)	1	97*	6	2	-4	21	12	-7
CC(OC(=O)c1ccc(NC(=O)CC#N)cc1)C(=O)Nc1ccc(Oc2ccccc2)cc1 (stereo unspecified)	nt	3	0	15	11	9	nt	nt
Cc1sc2ncn(CC(=O)N3CCN(c4ccccn4)CC3)c(=O)c2c1S(=O)(=O)N1CCCCC1	3	9	-14	2	-4	7	nt	nt
O=C(COc1ccc2c(-c3ccccc3)cc(=O)oc2c1)Nc1cccnc1	0	8	6	22	1	6	nt	nt
CCc1ccc(OC(C)C(=O)Nc2ccccc2C(=O)N2CCOCC2)cc1 (stereo unspecified)	7	-10	-6	-1	-5	-6	nt	nt
Cc1cc([N+](=O)[O-])c2c(c1C)C1C=CCC1C(c1ccccn1)N2 (stereo unspecified)	nt	-5	nt	nt	-1	9	nt	nt
COc1ccc(Cn2c(SCc3ccc(C)cc3)nc3cc(OC)c(OC)cc3c2=N)cc1Cl	2	35*	59*	6	2	9	12	23
Cc1cccc(Oc2cc([N+](=O)[O-])cc3c2C(=O)Nc2ccccc2O3)c1	-27	12	6	nt	21	1	nt	nt
CCN(CCO)c1ccc(NC(=S)Nc2cccc(S(=O)(=O)N(C)C)c2)cc1	-2	41*	-11	-1	-4	23	9	3
Nc1nnnn1/N=C/c1ccc(F)cc1	0	52*	-11	4	5	-6	-1	-16
CCC(C)N(C(=O)Cn1c(=O)cnc2ccccc21)C1CCS(=O)(=O)C1 (stereo unspecified)	3	2	2	3	3	7	nt	nt
Cn1c(CCN2CCN(c3ccccn3)CC2)nc2cc(NC(=O)COc3ccc([N+](=O)[O-])cc3)ccc21	0	38*	-2	0	-7	2	21	-1
COc1ccc(CCC(=O)N2CCN(c3ccc([N+](=O)[O-])cc3)CC2)cc1OC	-1	-4	-10	-11	4	0	nt	nt
CN1CCc2c(sc3c2C(=O)NC(c2ccccn2)N3)C1 (stereo unspecified)	-1	40*	-16	-39	-10	17	9	3
CCOC1(OCC)N=C(N)C2(C#N)C(c3cccc(C)c3)C12C#N (stereo unspecified)	-1	67*	-2	-3	1	5	-6	-8
COc1ccccc1CNS(=O)(=O)CCNCCc1ccccc1	-5	nt	-2	-4	nt	nt	nt	nt
COCc1cccc(-c2csc(C(C)(NC(C)=O)c3ccc(OC)cc3)n2)c1 (stereo unspecified)	nt	nt	nt	-6	nt	nt	nt	nt
Cc1ccc(SCCNC(=O)c2ccc(C)c(S(=O)(=O)Nc3cccc(C)c3)c2)cc1	7	13	0	4	-2	-2	nt	nt
Cc1ccc(-c2cc(C(=O)NCCCN3CCOCC3)c3ccc(Cl)c(C)c3n2)cc1	-15	34*	-1	-4	0	-6	1	-4

Screening data from PubChem.
